Assay outcomes deposited in PubChem BioAssay by National Center for Advancing Translational Sciences (NCATS).
ClpP mod = qHTS Assay for Activators of ClpP. purified B. subtilis ClpP, FRET peptide cleavage, 20 min. ATP-dependent Clp protease proteolytic subunit (Bacillus subtilis (strain 168)), P80244. 340,000 tested, 1.9% active. Potency, µM (highest dose often 57.5 µM), without a hit: at the top dose activity change, negative = active; active = well fitted falling curve with a large enough effect; inconclusive = small, poorly fitted or top-dose-only effect; inactive = no such curve, though single readings can be large or run the other way; note: potency is the fitted concentration of half-maximal effect; the source files actives as falling curves though it sought activators and does not explain the sign; nearly all actives have a fitted effect of over 65% in size
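FRET quenching reversal measured ClpP activation: 10 microg/mL B. subtilis ClpP at pH 8 with the FRET-FV decapeptide, read at 430 nm after 320 nm excitation. The 20-min minus 0-min signal was scaled between DMSO/no-enzyme wells and ADEP (5.8 microM final).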
TCR activator = Activators of T cell receptors: qHTS campaign; 330,000 tested, under 10 active; primary human leukocytes, anti-CD3, IL-2 HTRF, 48 h; Potency, µM (highest dose often 9.22 µM), without a hit: top-dose activation of IL-2 secretion, most hits filed as activators; note: % of control where 0% means no effect
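1) Mix primary human leukocytes, a-CD3 beads and compound. 2) Incubate 48 hr. 3) Add HTRF IL-2 reagents (a-IL-2-K, a-IL-2-d2).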
Sfp inh = qHTS Assay for Inhibitors of Bacillus subtilis Sfp phosphopantetheinyl transferase (PPTase). 310,000 tested, 3.5% active. Biochemical Sfp PPTase activity, qHTS. Potency, µM, inactives show largest response in the series, negative = inhibition, usual class: inhibitors. 4'-phosphopantetheinyl transferase ffp (Bacillus subtilis), Q9F4F7. AID 1490, 2009;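 note: the enzyme is Sfp with the accession as filed and its product quenches rhodamine fluorescence; potency is the fitted concentration of half-maximal effect; 0% = enzyme reaction without inhibitor and -100% = no enzyme wells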
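Fluorescence-quenching assay: 15 nM Sfp-PPTase preincubated 15 min at room temperature with compound, then 5 uM rhodamine-CoA and 12.5 uM BHQ-2-labelled YbbR peptide added. Fluorescence (ex 525/em 598 nm) read at start and after 30 min; difference gives rate.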
uPA surface inh = qHTS for Inhibitors of Cell Surface uPA Generation | 330,000 tested, 0.31% active | AID 540303, 2011 | Potency, µM (titrated, usually from 38.3 µM), without a hit: top-dose activity change, negative = inhibition, actives largely listed as inhibitors | cell surface uPA generation assay, qHTS; active = well fitted inhibition curve with a large enough effect; inconclusive = small, poorly fitted or top-dose-only effect; inactive = no such curve, though single readings can be large or run the other way; tested in mouse RAW 264.7 cells; note: potency is the fitted concentration of half-maximal effect; % is set by controls: 0 for no effect and ±100 for the full control effect; nearly all actives have a fitted effect of over 55% in size
* hit, by the source's call; ? = inconclusive; . = no result shown; ! = not confirmed by another sample; [ ] = dose if it differs, or a comment. Rows were chosen to be rich in hits. Some 4.2% of all compounds tested hit in one or more screens of this group. Unless noted, calls come from the whole dose curve; as a rule, active = well fitted curve in the direction sought with a large enough effect; inconclusive = small, poorly fitted or top-dose-only effect, or another doubt; inactive = no such curve, though single readings can be large; an effect the other way counts as inactive or inconclusive.

SMILES	ClpP mod	TCR activator	Sfp inh	uPA surface inh
O=c1[nH]c(=S)[nH]c2c1C(c1ccc(Br)cc1)c1c([nH]c(=S)[nH]c1=O)O2	.	-6%	45µM*	1%
Cc1cccc(/C=N/n2c(COc3ccccc3)n[nH]c2=S)c1	-1%	-2%	56µM*	-4%
c1ccc(-c2ccc(N3CCCC4(CCNCC4)C3)cc2)cc1	.	.	28µM*	.
COc1cccc(-c2cc(NCc3ccccc3OC)ncn2)c1	.	.	-4%	.
COc1ccc(-c2cn3c(n2)sc2cc(C(=O)Nc4ccc(C)c(C)c4)ccc23)cc1	-4%	.	.	.
CCc1ccc(/C=C2\CN(CC)Cc3c2nc2ccccc2c3C(=O)O)cc1	-4%	-5%	2.5µM*	5%
Cc1ccc(CC(=O)Nc2ccc(F)c([N+](=O)[O-])c2)cc1C	0%	1%	16%	7%
COc1ccc2oc(-c3ccccc3)c(C(N)=O)c2c1	32µM*	-1%	7%	-3%
COc1cc(CN2CCc3ccccc3C2)ccc1O	2%	0%	-20%	2.8µM*
COC(=O)C1=CN(C(C)C)C=C(C(=O)OC)C1c1cc(Br)c(OC)c(OC)c1	6.3µM*	-4%[46.1 µM]	-6%	.
Cc1ccc(-n2c(-c3nn(C)cc3Cl)n[nH]c2=S)cc1	-1%	-4%[46.1 µM]	13µM*	6%
C=CCn1c(-c2ccncc2)n[nH]c1=S	.	6%	-23%	1%
Cc1cc(NS(=O)(=O)c2ccccc2)ccc1NS(=O)(=O)c1ccccc1	.	3%	.	4%
CCOC(=O)c1c(-c2ccc(-c3ccccc3)cc2)csc1NC(=O)CNCCN(C)C	.	1%	40µM*	5%
CC(=O)N1CCN(c2ccc(NCc3ccc(C)s3)cc2)CC1	-2%	-5%	50µM*	?
Cn1c2nc(=O)[nH]c(=O)c-2cc2ccccc21	18µM*	-1%	.	3%
CC(C)CN(CC(C)C)c1ccc(/C=C/c2nc3ccccc3s2)cc1	-3%	.	.	.
COc1ccccc1C(=O)N/N=C(\C)c1ccc(NC(=O)C2CC2)cc1	28µM*	7%[46.1 µM]	1%	-12%
Cc1ccccc1NC(=O)c1c(C)oc2ccc(O)c(CN(C)Cc3ccccc3)c12	-6%	.	.	.
COc1cccc(N2CCN(C(=O)Cn3nc(C)n4c(cc5c(OC)cccc54)c3=O)CC2)c1	-1%	.	.	.
COc1cccc(CN2CCN(Cc3ccc(O)cc3)CC2CCO)c1 (stereo not given)	-2%	-4%	8%	-5%
Cc1nn(C)c2c1c(C(F)(F)F)cc(=O)n2CC(=O)NCc1ccc(OC(C)C)cc1	-9%	.	.	.
Cc1cccc(N2CCN(C(=S)c3ccc(-c4ccccc4[N+](=O)[O-])o3)CC2)c1	2%	8%[46.1 µM]	?	-10%
Cc1cccc(-n2c(CCc3ccccc3)nnc2SCC(=O)c2ccccc2)c1	1%	-6%[46.1 µM]	50µM*	-3%
CCOC(=O)c1[nH]cnc1C(=O)Nc1ccc(F)cc1	-1%	10%	17%	1%
SMILES	ClpP mod	TCR activator	Sfp inh	uPA surface inh
O=C(c1cc(-c2ccc(Cl)s2)nc2ccccc12)N1CCCC1	32µM*	1%	.	1%
CCCOc1cccc(NC(=O)OC2CCN(C)CC2)c1	25µM*	-1%[46.1 µM]	-16%	1%
COc1cc(Br)cc(CNc2ccc(F)c([N+](=O)[O-])c2)c1O	.	-26%	25µM*	0%
COC(=O)Cn1ncn2c(cc3oc(C)cc32)c1=O	-1%	2%	56µM*	-5%
COC(=O)c1ccc(COC(=O)CCc2nc(-c3ccccc3)c(-c3ccccc3)o2)cc1	32µM*	.	16%	-11%
CCCC(=O)NCCCCNC(=O)CCC	0%	-5%	12%	1%
COc1ccc(Nc2ccc(OC)cc2)cc1	.	1%	2.8µM*	-5%
COc1cccc2sc3ccc(C#CC4(N)CCCCC4)cc3c(=O)c12	-2%	7%	79µM*	-29%
O=C(NCc1cccs1)c1ccc(CSc2nc3ccncc3n2Cc2cccc(F)c2)cc1	-12%	.	.	.
COc1ccc2sc(SCCCS(=O)(=O)O)[n+](CCCS(=O)(=O)[O-])c2c1	-1%	9%[46.1 µM]	4.5µM*	-9%
CC1(C)CC(=O)C2=C(C1)NC(=S)C(C#N)C21CCCCC1 (stereo not given)	2%	1%	11µM*	-10%
CCCCOC(=O)Nc1sc2c(c1C(=O)OC)CCC2	-8%	-1%	50µM*	2%
O=c1c(Cl)c(N2CCOCC2)cnn1-c1ncc(C(F)(F)F)cc1Cl	.	3%	14%	-3%
COc1ccc(C2C(=O)N(C3CCC(C)CC3)CC(=O)N2CCC2=CCCCC2)cc1OC (stereo not given)	1%	.	.	.
CCOc1ccc(N(C(=O)c2ccc(C)cc2)S(=O)(=O)c2ccc3c(c2)n(C)c(=O)n3C)cc1	-2%	.	.	.
O=C1CSC(=Nc2ccccc2)N1Cc1ccccc1	.	4%	-14%	2%
N#CC(C(N)=O)=C1CCCCC1	.	-19%	-4%	2%
CCCCCCOC(=O)C[N+](C)(C)CCOC1CC2CCC1(C)C2(C)C (stereo not given)	3%	-4%	?	.
S=C(NN=Cc1ccccn1)N(Cc1ccccn1)Cc1ccccn1	22µM*	-3%	.	-8%
Cc1ccnc(SCC(=O)c2ccc(Br)cc2)c1C#N	-3%	1%[46.1 µM]	-29%	1%
COc1ccc(/C([O-])=C(/C(=S)Nc2ccc(C)c(C)c2)n2c[n+](C)c3ccccc32)cc1OC	-4%	-1%	45µM*	.
COc1ccc(C=O)c(OC)c1	.	-6%	9%	4%
Cc1cccc(N2C(=O)CS/C2=N\NC(=O)c2ccc(Br)cc2)c1C	-2%	-7%[46.1 µM]	6%	9%
O=S(=O)(Nc1nc(SCc2ccc(Cl)cc2)n[nH]1)c1ccc(F)cc1	18µM*	13%	22%	-2%
COCc1cc(=O)[nH]c2cc(NC(=O)C3CC3)c(C)cc12	20µM*	1%	14%	1%
SMILES	ClpP mod	TCR activator	Sfp inh	uPA surface inh
COC(=O)COc1ccc(-c2ccccc2)cc1C=O	.	0%	79µM*	1%
Cc1nc2cc(NC(=O)N3CCN(c4ccccn4)CC3)ccc2o1	25µM*	.	13%	7%
CCOC(=O)c1c(C)nc(C)c(C(=O)OCC)c1-c1ccccc1	-2%	-4%	45µM*	.
CC1(C(=O)Nc2cccc(NS(C)(=O)=O)c2)Cc2c(-c3ccc(C(N)=O)cc3)ccnc2O1 (stereo not given)	-2%	.	.	.
Cc1nc(C2CCC3C4CCC5=CC(=O)CC[C@]5(C)C4CC[C@]23C)cs1 (stereo not given in full)	.	.	79µM*	.
Cc1ccc(Cl)c(OCCCCN(C)Cc2ccccc2)c1	1%	8%	-12%	.
